Our source for the z-score values is PubChem BioAssay.

Structures are written as SMILES. Active and inactive are the calls of the source.

Assay [1] can be described thus: A549 cell viability effects, profiling panel, calcein-AM fluorescence, 48 h, basal (AID 1162). The settings on record: higher = more signal.
A short description of assay [2]: adipocyte viability effects, profiling panel, cell-based, 3T3-L1 adipocytes, calcein-AM fluorescence, 48 h, basal (AID 1163). Conditions: 3T3-L1 adipocytes viability, higher = more signal.
Assay [3] in a line: HepG2 cell viability effects, profiling panel, calcein-AM fluorescence, 48 h, basal (AID 1164). Conditions: higher = more signal.
Assay [4] can be described thus: MM1S cell viability effects, profiling panel, calcein-AM fluorescence, 48 h, basal (AID 1165).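 Further: viability of MM1S multiple myeloma cells under basal unstimulated conditions.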 The settings on record: higher = more signal.
The nature of assay [5]: basal RPMI8226 viability, no added stimulus, profiling panel, cell-based, calcein-AM fluorescence, 48 h, PK04 Diversity Set (AID 1166).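 Further: cells grown under basal conditions without added stimulus.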 The settings on record: RPMI8226 myeloma viability, higher = more signal.
The nature of assay [6]: basal HepG2 mitochondrial membrane potential changes, profiling panel, cell-based, JC-1 fluorescence, 24 h, 100 nL compound (AID 1167). Conditions: higher = more signal.
Assay [7] in a line: basal 3T3-L1 adipocyte mitochondrial potential changes, profiling panel, cell-based, JC-1 fluorescence, 3T3-L1 adipocytes, 24 h, 100 nL compound (AID 1168). Conditions: JC-1 mitochondrial fluorescence, higher = more signal, called active from +8 up or from −8 down.
The nature of assay [8]: basal RPMI8226 mitochondrial membrane potential changes, profiling panel, cell-based, JC-1 fluorescence, 24 h, 100 nL compound (AID 1169). The settings on record: RPMI8226 myeloma, JC-1 mitochondrial potential fluorescence, higher = more signal.
Assay [9] is described as follows: basal MM1S mitochondrial membrane potential changes, profiling panel, cell-based, JC-1 fluorescence, 24 h, 100 nL compound (AID 1170). Conditions: higher = more signal.
A short description of assay [10]: A549 lung cancer cell viability effects, profiling panel, resazurin fluorescence, 24 h, PK04 Diversity Set (AID 1171). The settings on record: higher = more signal, called active from +8 up or from −8 down. (In general: Alamar Blue is a resazurin reagent that responds to reducing activity.)
Further: test concentration not given here.

As for `CCCC=C(CCC)[C@@H](NC(=O)C(C)(C)C)c1ccc(C(=O)OC)cc1`, the z-score in assay [1] was -1.01; in assay [2] it was -0.886; in [3], -0.47; in assay [4] it was -0.695; in assay [5], -2.08; in assay [6], 3.69. Also, the z-score is -0.614 (inactive) in assay [7], -0.118 in [8], -0.459 in assay [9] and 0.821 (inactive) in assay [10].

In the case of `C=CCC(OC(C)=O)[C@@H]1[C@@H](N(Cc2ccc(-c3cccc(C(F)(F)F)c3)o2)C(=O)c2ccc(-c3ccccc3)cc2)c2cc(OCCCO)ccc2N1C(=O)Cc1ccc2ccccc2c1` (stereo not given in full), the z-score in assay [1] was -0.713; in assay [2] it was 1.22; in [3], 0.374; in assay [4] it was 0.502; in assay [5], -1.15; in [6] it was 1.66. Also, the z-score is 0.437 (inactive) in [7], -0.807 in assay [8], 0.0299 in [9] and 0.378 (inactive) in assay [10].

Regarding `COC(=O)[C@@]1(Cc2ccc(OC)cc2)[C@H]2c3cc(C(=O)N4CCCC4)n(CCc4c[nH]c5ccc(O)cc45)c3C[C@H]2CN1C(=O)c1ccccc1`, the z-score in assay [1] is 1.06; in [2] it was -0.226; in assay [3], 0.8; in [4] it was -0.927; in assay [5], 0.305; in assay [6] it was 0.873. Also, the z-score in [7] was -0.793 (inactive); in assay [8], -0.259; in assay [9], -0.401; in [10], 0.521 (inactive).

Take `Cc1cc(C)c(C(O)C2C=CC3C(=O)N(c4ccccc4)C(=O)C3N2Nc2ccccc2F)c(C)c1` (stereo not given): the z-score in assay [1] was -0.472; in [2] it was -0.89; in assay [3], -0.631; in assay [4], -1.57; in assay [5], 0.48; in assay [6], -1.84. Besides, the z-score in [7] is -0.709 (inactive); in assay [8], -0.15; in [9], 1.01; in assay [10], 1.61 (inactive).

On to `O=C1O[C@H](c2ccccc2)[C@H](c2ccccc2)N2[C@H]1[C@@H](C(=O)O)[C@]1(C(=O)Nc3ccc(C#CCCO)cc31)[C@H]2c1ccccc1OCCO`, for which the z-score is -0.0678 in assay [1]; 1.32 in assay [2]; -0.187 in assay [3]; 0.0409 in [4]; -0.353 in assay [5]; -0.892 in assay [6]. The z-score is -0.426 (inactive) in assay [7], -0.616 in assay [8], 0.884 in assay [9] and -0.0294 (inactive) in assay [10].

With `CCCNC(=O)[C@@]1(C)c2ccccc2C(=O)N(c2ccc(C)cn2)[C@H]1c1ccc(CO)cc1`, the z-score was 0.666 in assay [1]; 0.343 in assay [2]; -0.146 in [3]; -0.108 in assay [4]; 0.526 in assay [5]; 0.204 in [6]. Further, the z-score was -0.0622 (inactive) in assay [7], 0.0215 in assay [8], 0.43 in assay [9] and -0.407 (inactive) in assay [10].

Take `C=CC[C@]1(C(=O)N2CCCCC2)N=C(c2ccc(OCCCO)cc2)O[C@H]1c1ccccc1CN=[N+]=[N-]`: the z-score in assay [1] is -0.416; in assay [2], 0.132; in assay [3], 0.61; in assay [4], -1.11; in assay [5] it was -1.15; in assay [6] it was 0.574. Further, the z-score was 0.32 (inactive) in assay [7], -1.31 in [8], -0.576 in [9] and 0.482 (inactive) in [10].

Turning to `COCCCNC(=O)[C@@]1(CCC(=O)OC(C)(C)C)N=C(c2ccc(OCCCO)cc2)O[C@H]1c1ccccc1N=[N+]=[N-]`, the z-score is 0.618 in assay [1]; 0.251 in assay [2]; 0.977 in assay [3]; -1.21 in [4]; -1.16 in assay [5]; 1.74 in assay [6]. Besides, the z-score was 3.98 (inactive) in assay [7], -1.15 in [8], -0.386 in assay [9] and 1.38 (inactive) in assay [10].

With `COc1ccc(CCNC(=O)[C@@]2(c3ccc([N+](=O)[O-])cc3)CC(=O)N(C3CCCCC3)[C@@H]2c2ccc(CO)cc2)cc1`, the z-score in assay [1] is 2.41; in assay [2] it was 0.414; in assay [3], 1.12; in assay [4], 0.547; in assay [5], 0.841; in assay [6], 2.85. Moreover, the z-score in assay [7] is -0.171 (inactive); in [8], 0.562; in assay [9], 0.954; in assay [10] it was 1.28 (inactive).

In the case of `COc1ccc([Si](C)(C)[C@H]2[C@H](CC(=O)N3Cc4ccccc4C[C@H]3CO)O[C@@]3(C(=O)N(Cc4ccc(N5CCOC5=O)cc4)c4ccccc43)[C@@H]2C)cc1`, the z-score in [1] was -0.135; in [2], 1.35; in [3], -0.919; in assay [4] it was -2.92; in assay [5], -4.23; in assay [6], -0.0556. In addition, the z-score was 0.19 (inactive) in [7], -1.04 in assay [8], -1.94 in assay [9] and -0.0717 (inactive) in assay [10].

Regarding `COC(=O)[C@@]1(Cc2ccc(OC)cc2)[C@H]2c3cc(C(=O)N(C)C)n(Cc4ccc(C)o4)c3C[C@H]2CN1C(=O)c1ccccc1`, the z-score in [1] was 0.774; in [2] it was -0.0339; in assay [3], 0.81; in assay [4], -1.92; in [5], -0.744; in assay [6], 4.47. In addition, the z-score is -0.263 (inactive) in assay [7], -0.939 in assay [8], -3.01 in assay [9] and -0.21 (inactive) in [10].

In the case of `Cc1ccc(N2C(=O)c3ccccc3[C@@H](C(=O)NCCCN(C)C)[C@@H]2c2ccc(CO)cc2)nc1`, the z-score in assay [1] is -0.249; in [2] it was 0.297; in [3], 0.0355; in assay [4], 0.817; in [5] it was -0.71; in assay [6], -0.685. Further, the z-score in [7] was 0.208 (inactive); in [8], -0.0886; in [9], -0.241; in assay [10], -0.0494 (inactive).

With `COc1ccc([Si](C)(C)[C@@H]2[C@@H](CCO)O[C@]3(C(=O)N(Cc4ccccc4)c4ccc(N5C(=O)c6cccc7cccc5c67)cc43)[C@H]2C)cc1`, the z-score in assay [1] was -0.768; in assay [2], -0.384; in [3], -0.916; in assay [4], -0.61; in [5] it was -2.73; in assay [6], -0.555. In addition, the z-score in assay [7] is 0.943 (inactive); in [8], -0.751; in [9], -1.3; in assay [10], -0.149 (inactive).

Turning to `CC(C)[Si]1(C(C)C)OCc2cc(-c3ccc(-c4ccc(Cl)c(Cl)c4)o3)nc(-c3ccccc3)c21`, the z-score in assay [1] is -0.715; in assay [2], 0.369; in [3], -0.738; in assay [4] it was -1.77; in assay [5] it was -1.8; in [6], -1.18. Moreover, the z-score is -0.485 (inactive) in [7], 0.194 in [8], 0.406 in [9] and 0.793 (inactive) in assay [10].

Turning to `CC(C)N1C(=O)c2ccccc2[C@@H](C(=O)NCCN2CCOCC2)[C@@H]1c1ccc(CO)cc1`, the z-score was 0.281 in assay [1]; -0.973 in [2]; 0.135 in [3]; -0.551 in assay [4]; 0.165 in assay [5]; -0.247 in [6]. The z-score in assay [7] was -1.26 (inactive); in [8] it was 0.772; in assay [9], 0.113; in assay [10], 0.175 (inactive).

For the compound `CC(C)N1CC=CC23O[C@@H]4C=CCCOC(=O)C4[C@H]2C(=O)N(CCCO)[C@@H]3C1=O` (stereo not given in full), the z-score in assay [1] is -0.726; in assay [2] it was 1.36; in assay [3] it was 0.292; in [4] it was 0.756; in assay [5] it was -0.457; in assay [6], -0.568. In addition, the z-score in assay [7] was 0.128 (inactive); in assay [8] it was -0.303; in assay [9] it was -0.438; in assay [10] it was 0.446 (inactive).
